Laboratory results taken from PubChem BioAssay (EPA / NIEHS).
Calls of active or inactive are those of the source. Rule for the calls: active = hit-call score of the fitted dose curve at least 0.9, where 1 is the maximum; inactive = score below 0.9.

Experiments:
Conditions in all cases: mRNA level, 48 h; actives raise or lower the signal
[1] = read-out: Cytochrome P450 4A22 (Homo sapiens) (UniProt Q5TCH4); test: LTEA_HepaRG_CYP4A22: Life Technologies and Expression Analysis (LTEA) Assay for Cytochrome P450 4A22 (CYP4A22) using HepaRG (AID 2283495)
Method in brief: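 Cryopreserved HepaRG cells, plated and cultured 48 h, then switched to serum-free induction medium and treated 48 h (duplicates, up to 100 uM, half-log steps, 0.5% DMSO). Expression change of CYP4A22 was fitted bidirectionally against vehicle.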

[2] = read-out: Cytochrome P450 7A1 (Homo sapiens) (UniProt P22680); test: LTEA_HepaRG_CYP7A1: Life Technologies and Expression Analysis (LTEA) Assay for Cytochrome P450 7A1 (CYP7A1) using HepaRG (AID 2283496)
Method in brief: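 HepaRG cells plated 48 h, then switched to serum-free induction medium and exposed in duplicate for 48 h to 8-point half-log series from 100 uM in 0.5% DMSO. CYP7A1 mRNA by qRT-PCR (TaqMan), normalized to ACTB/GAPDH/POLR2A; bidirectional fit versus DMSO.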

[3] = read-out: Glutathione S-Transferase (GSTA2), GSTA2 (gene 2939); test: LTEA_HepaRG_GSTA2: Life Technologies and Expression Analysis (LTEA) Assay for Glutathione S-Transferase (GSTA2) using HepaRG (AID 2283497)
Method in brief: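 HepaRG, 48 h dosing, 8-pt half-log CRC from 100 uM, 0.5% DMSO vehicle, n=2; RNA → Fluidigm TaqMan qRT-PCR; GSTA2 vs ACTB/GAPDH/POLR2A; gain/loss fit vs DMSO.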

[4] = read-out: Glutamate-cysteine ligase catalytic (GCLC), GCLC (gene 2729); test: LTEA_HepaRG_GCLC: Life Technologies and Expression Analysis (LTEA) Assay for Glutamate-cysteine ligase catalytic (GCLC) using HepaRG (AID 2283498)
Method in brief: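 Read-out is GCLC transcript level by Fluidigm-based TaqMan qRT-PCR, normalized to three housekeeping genes and fitted in both directions relative to 0.5% DMSO. Human HepaRG cells received chemicals for 48 h, up to 100 uM.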

[5] = read-out: growth arrest and DNA damage 45 (GADD45G), GADD45G (gene 10912); test: LTEA_HepaRG_GADD45G: Life Technologies and Expression Analysis (LTEA) Assay for growth arrest and DNA damage 45 (GADD45G) using HepaRG (AID 2283499)
Method in brief: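 Human hepatic HepaRG line treated 48 h with chemicals (eight concentrations, half-log steps from 100 uM); transcript induction or repression of GADD45G scored by qRT-PCR versus DMSO vehicle.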

[6] = read-out: Glutamate-cysteine ligase regulatory (GCLM), GCLM (gene 2730); test: LTEA_HepaRG_GCLM: Life Technologies and Expression Analysis (LTEA) Assay for Glutamate-cysteine ligase regulatory (GCLM) using HepaRG (AID 2283500)
Method in brief: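 Cells were plated, cultured 48 h, switched to serum-free induction medium, then dosed in duplicate for 48 h at eight half-log concentrations up to 100 uM. RNA was then profiled by qRT-PCR; gain or loss versus DMSO was fitted.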

[7] = read-out: Glutathione S-transferase M3 (GSTM3), GSTM3 (gene 2947); test: LTEA_HepaRG_GSTM3: Life Technologies and Expression Analysis (LTEA) Assay for Glutathione S-transferase M3 (GSTM3) using HepaRG (AID 2283501)
Method in brief: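 Changes in GSTM3 expression, an oxidative-stress marker, were scored by bidirectional curve fitting against 0.5% DMSO vehicle. Human HepaRG cultures received chemicals for 48 h in duplicate, highest concentration 100 uM with half-log dilutions.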

[8] = read-out: Heat shock 70 kDa protein 1 (HSPA1A), gene 3303; test: LTEA_HepaRG_HSPA1A: Life Technologies and Expression Analysis (LTEA) Assay for Heat shock 70 kDa protein 1 (HSPA1A) using HepaRG (AID 2283502)
Method in brief: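 Readout is HSPA1A transcript level by microfluidic qRT-PCR, normalized to three housekeeping genes and analysed for gain or loss of signal relative to 0.5% DMSO. Human HepaRG cultures received test chemicals for 48 h at up to 100 uM.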

[9] = read-out: 3-Hydroxy-3-Methylglutaryl-CoA Synthase 2 (HMGCS2), HMGCS2 (gene 3158); test: LTEA_HepaRG_HMGCS2: Life Technologies and Expression Analysis (LTEA) Assay for 3-Hydroxy-3-Methylglutaryl-CoA Synthase 2 (HMGCS2) using HepaRG (AID 2283504)
Method in brief: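 Expression of HMGCS2 in human HepaRG liver cells is measured by qRT-PCR 48 h after dosing (highest 100 uM, half-log series, 0.5% DMSO). Values come from bidirectional concentration-response fitting with DMSO as baseline.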

HGF (gene 3082) = test: LTEA_HepaRG_HGF: Life Technologies and Expression Analysis (LTEA) Assay for Hepatocyte Growth Facto (HGF) using HepaRG (AID 2283505)
Method in brief: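 Gain or loss of HGF mRNA in human HepaRG liver cells after 48 h chemical exposure; eight concentrations up to 100 uM with 0.5% DMSO vehicle, quantified by TaqMan qRT-PCR.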

[10] = read-out: Insulin Like Growth Factor 1 (IGF1), IGF1 (gene 3479); test: LTEA_HepaRG_IGF1: Life Technologies and Expression Analysis (LTEA) Assay for Insulin Like Growth Factor 1 (IGF1) using HepaRG (AID 2283506)
Method in brief: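 HepaRG, plated 48 h, then switched to serum-free induction media; test chemical 8-pt half-log from 100 uM (0.5% DMSO), duplicate, 48 h. Lysis in RLT, TaqMan qRT-PCR, norm. ACTB/GAPDH/POLR2A. Bidirectional fit vs DMSO.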

[11] = read-out: Intercellular Adhesion Molecule 1 (ICAM1), ICAM1 (gene 3383); test: LTEA_HepaRG_ICAM1: Life Technologies and Expression Analysis (LTEA) Assay for Intercellular Adhesion Molecule 1 (ICAM1) using HepaRG (AID 2283507)
Method in brief: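 Gain or loss of transcript in HepaRG hepatic cells is quantified by qRT-PCR after 48 h chemical exposure (up to 100 uM, half-log steps), with DMSO as baseline.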

[12] = read-out: Insulin-like growth factor-binding protein 1 (IGFBP1), IGFBP1 (gene 3484); test: LTEA_HepaRG_IGFBP1: Life Technologies and Expression Analysis (LTEA) Assay for Insulin-like growth factor-binding protein 1 (IGFBP1) using HepaRG (AID 2283508)
Method in brief: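 mRNA induction or loss was quantified by qRT-PCR after 48 h chemical exposure of human HepaRG cells, with 0.5% DMSO as vehicle and baseline. Concentration-response over eight points up to 100 uM.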

[13] = read-out: Interleukin 6 (IL6), IL6 (gene 3569); test: LTEA_HepaRG_IL6: Life Technologies and Expression Analysis (LTEA) Assay for Interleukin 6 (IL6) using HepaRG (AID 2283509)
Method in brief: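 HepaRG, ~100,000 cells/well, 48 h pre-culture; serum-free induction medium; cmpd 8-pt half-log from 100 uM, 0.5% DMSO, duplicate, 48 h. Lysis in RLT, TaqMan qRT-PCR; gain or loss vs DMSO.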

[14] = read-out: Interleukin 6 Receptor (IL6R), IL6R (gene 3570); test: LTEA_HepaRG_IL6R: Life Technologies and Expression Analysis (LTEA) Assay for Interleukin 6 Receptor (IL6R) using HepaRG (AID 2283510)
Method in brief: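 Readout is IL6R transcript level by TaqMan qRT-PCR, normalized to three housekeeping genes and fitted bidirectionally against 0.5% DMSO controls. Human HepaRG cells received chemicals for 48 h in serum-free induction medium, highest concentration 100 uM.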

[15] = read-out: Potassium channel subfamily K member 1 (KCNK1), KCNK1 (gene 3775); test: LTEA_HepaRG_KCNK1: Life Technologies and Expression Analysis (LTEA) Assay for Potassium channel subfamily K member 1 (KCNK1) using HepaRG (AID 2283511)
Method in brief: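 Gain or loss of KCNK1 mRNA is the read-out, quantified by qRT-PCR against three housekeeping genes after 48 h chemical treatment of human HepaRG liver cells. Concentrations ran from 100 uM downward in half-log steps, vehicle 0.5% DMSO.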

[16] = read-out: Keratin 19 (KRT19), KRT19 (gene 3880); test: LTEA_HepaRG_KRT19: Life Technologies and Expression Analysis (LTEA) Assay for Keratin 19 (KRT19) using HepaRG (AID 2283512)
Method in brief: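 Gene-expression endpoint in the human liver line HepaRG after 48 h exposure to up to 100 uM test chemical with 0.5% DMSO vehicle; KRT19 mRNA by qRT-PCR, analyzed bidirectionally versus DMSO.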

[17] = read-out: JUN Transcription Factor, JUN (gene 3725); test: LTEA_HepaRG_JUN: Life Technologies and Expression Analysis (LTEA) Assay for JUN Transcription Factor using HepaRG (AID 2283513)
Method in brief: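 Cells plated 48 h, medium switched to serum-free induction medium, then dosed 48 h (100 uM top, half-log dilutions, 0.5% DMSO). RNA isolated; JUN measured by qRT-PCR against three housekeeping genes; gain or loss fitted relative to DMSO.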

[18] = read-out: Lipase C (LIPC), LIPC (gene 3990); test: LTEA_HepaRG_LIPC: Life Technologies and Expression Analysis (LTEA) Assay for Lipase C (LIPC) using HepaRG (AID 2283514)
Method in brief: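 Read-out is LIPC transcript level by TaqMan qRT-PCR, normalized to three housekeeping genes, after 48 h chemical treatment of human HepaRG liver cells. Curves span eight concentrations topping at 100 uM; activity in either direction scored relative to 0.5% DMSO.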

[19] = read-out: Hypoxia-inducible factor 1-alpha (Homo sapiens) (UniProt Q16665); test: LTEA_HepaRG_HIF1A: Life Technologies and Expression Analysis (LTEA) Assay for Hypoxia-inducible factor 1 (HIF1A) Trancription factor using HepaRG (AID 2283503)
Method in brief: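 Differentiated HepaRG cells in serum-free induction medium exposed 48 h, in duplicate, to 8-point half-log series from 100 uM in 0.5% DMSO. HIF1A mRNA measured by TaqMan qRT-PCR, normalized to ACTB/GAPDH/POLR2A, fitted bidirectionally versus DMSO.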

Measured: AC50

Sequence of Hypoxia-inducible factor 1-alpha (Homo sapiens) (Q16665 whole entry, looked up): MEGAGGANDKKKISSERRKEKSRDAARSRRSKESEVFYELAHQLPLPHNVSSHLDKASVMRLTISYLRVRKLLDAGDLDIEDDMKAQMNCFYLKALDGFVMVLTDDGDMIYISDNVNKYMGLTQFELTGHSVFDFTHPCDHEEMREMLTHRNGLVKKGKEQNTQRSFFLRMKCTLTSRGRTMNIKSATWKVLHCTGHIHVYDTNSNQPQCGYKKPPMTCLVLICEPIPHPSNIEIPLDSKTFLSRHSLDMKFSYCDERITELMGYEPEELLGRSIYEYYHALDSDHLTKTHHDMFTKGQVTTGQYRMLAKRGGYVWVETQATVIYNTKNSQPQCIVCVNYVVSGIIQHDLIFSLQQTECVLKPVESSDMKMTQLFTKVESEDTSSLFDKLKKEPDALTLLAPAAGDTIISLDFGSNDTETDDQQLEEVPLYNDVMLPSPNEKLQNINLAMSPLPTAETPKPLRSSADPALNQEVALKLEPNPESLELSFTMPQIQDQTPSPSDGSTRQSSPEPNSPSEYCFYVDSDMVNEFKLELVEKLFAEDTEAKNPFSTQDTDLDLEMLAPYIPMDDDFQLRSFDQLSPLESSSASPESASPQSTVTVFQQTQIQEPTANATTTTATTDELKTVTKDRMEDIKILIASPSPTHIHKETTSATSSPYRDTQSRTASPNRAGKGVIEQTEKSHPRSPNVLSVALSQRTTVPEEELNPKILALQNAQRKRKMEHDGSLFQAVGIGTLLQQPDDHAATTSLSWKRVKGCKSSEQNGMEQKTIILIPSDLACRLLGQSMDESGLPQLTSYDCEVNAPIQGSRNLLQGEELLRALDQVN

Cc1cn([C@H]2C[C@H](N=[N+]=[N-])[C@@H](CO)O2)c(=O)[nH]c1=O
not listed: [19]
inactive: all other assays above

CCCC(=O)OCCC(C)C
inactive: all assays above

CCCCCCCCCCCO
inactive: all assays above

CN(C)C(=O)C1(N2CCCCC2)CCN(CC[C@@]2(c3ccc(Cl)c(Cl)c3)CN(C(=O)c3ccccc3)CCO2)CC1
active: [2] 25.2 µM | [3] 22 µM | [4] 88.3 µM | [5] 37.8 µM | [6] 88.3 µM | [7] 27.3 µM | [8] 15.2 µM | [19] 33.1 µM | [9] 68.6 µM | [10] 90.9 µM | [11] 47.2 µM | [12] 21.6 µM | [13] 22.1 µM | [15] 14.9 µM | [17] 31 µM
inactive: [1] | HGF (gene 3082) | [14] | [16] | [18]
